Reference: PubChem BioAssay AID720518 (National Center for Advancing Translational Sciences (NCATS), 2013)
Inconclusive results are not listed. Values without a mark were called inactive. Activity calls are given as the source filed them. The call rests on the fitted dose curve.

Experiment: qHTS for Inhibitors of Cell Surface uPA Generation: Wild-type Protective Antigen (WT-PrAg) Counterscreen for Cherry-picked Compounds; on activity (protection): 0% is about no effect
Conditions: cells, WT protective antigen toxicity counterscreen; series mostly up to 115 µM; activity (protection): at the top concentration
Potency means the concentration at half of the fitted maximal effect.

Compound | activity (protection) | Potency
COc1ccccc1N=Nc1c(C)[nH]n(-c2ccccc2)c1=O | 4.55% | 
COc1ccc(NS(=O)(=O)c2cc(NS(=O)(=O)c3cc(C(=O)O)ccc3OC)ccc2C)cc1 | 0.066% | 
C=CCOC(=O)C1=C(C)NC(C)=C(C(=O)OCC=C)C1c1cn(-c2ccccc2)nc1-c1ccco1 | 1.61% | 
CCOC(=O)N1CCN(C(=O)c2ccc3c(c2)sc2nc(-c4ccc(OC)cc4)cn23)CC1 | -0.943% | 
O=c1[nH]c(=O)n(CCc2ccccc2)c(O)c1C=NC1CC1 | -0.566% | 
CCC1=NN(C(=O)C(=O)Nc2ccc(OC)cc2)C(O)(C(F)(F)F)C1 (stereo not given) | -0.449% | 
COC(=O)c1c(NC(=O)c2c(OC)cccc2OC)sc2c1C(C(=O)OC)CC2 (stereo not given) |  | 46.5 µM (active)
OCC1CCCCN1CC(O)COC(c1ccc(F)cc1)c1ccc(F)cc1 (stereo not given) | 0.726% | 
O=C1C[C@@H]2CCN3C(=O)CCC[C@@H]([C@H]23)[C@H]1Cc1ccccc1 | -0.693% | 
CN(Cc1ccc(C(C)(C)C)cc1)C(=O)Cc1ccc(S(=O)(=O)N2CCOCC2)s1 | -2.37% | 
COc1cc(SC)ccc1C(=O)OCc1nc2ccsc2c(=O)[nH]1 | 0.671% | 
Cn1c(SCC(=O)NNC(=O)c2ccc(Br)cc2)nnc1-c1cccnc1 | -1.04% | 
Cc1ccccc1C(=O)Nc1ccccc1N1CCCCC1 | 1.64% | 
Fc1ccc(N2CCN(c3nc(CN4CCOCC4)nc4scc(-c5ccccc5)c34)CC2)cc1 | -1.42% | 
CC(=O)Nc1nc2ccccc2[nH]1 | 0.0855% | 
COc1cccc(NC(=O)N2C3CCCC2CC(NC(C)=O)C3)c1 (stereo not given) | 0.204% | 
Cc1ccc(N=C2SCCCN2C(=O)c2cccc(N3C(=O)CCC3=O)c2)cc1Cl | -1.92% | 
CC1CN(C(=O)CCC(=O)NCc2ccccc2)c2ccccc2S1 (stereo not given) | 4.57% | 
COc1ccc2[nH]cc(S(=O)(=O)c3ccc(C(C)C)cc3)c(=O)c2c1 | 0.533% | 
COc1cc(CN2CCNC(=O)C2CC(=O)NCCCC2CCCC2)cc(OC)c1 (stereo not given) | -2% | 

Compound | activity (protection) | Potency
CCC(NC(=O)Cc1c(C)c2c(cc(C)c3c(C)c(C)oc32)oc1=O)C(=O)O (stereo not given) | -2.27% | 
CC(=O)c1ccc(N2CCN(C(=S)NCc3ccco3)CC2)cc1 | -1.46% | 
O=C(CCN1CCN(c2ccccc2F)CC1)Nc1ccc(F)cc1 | -2.31% | 
CCCCCn1c(=O)c(C(=O)Nc2ccccn2)c(O)c2ccccc21 | -2.18% | 
CN(CC(=O)N(C)CC(=O)Nc1c(Cl)cccc1Cl)Cc1ccccc1F | 1.34% | 
Cc1oc(-c2ccccc2F)nc1CS(=O)CC(=O)NCc1ccc(F)cc1 (stereo not given) | -1.42% | 
CCN(CC)CC(=O)Nc1sc2c(c1C(=O)c1ccccc1OC)CCC2 |  | 9.27 µM (active)
CCCCn1c(SCC(=O)Nc2cc(C(F)(F)F)ccc2Cl)nnc1C(CC)N(C)C (stereo not given) |  | 58.5 µM (active)
Cc1nc(C(=O)N2CCC(n3nccc3NC(=O)Nc3ccccc3Cl)CC2)cs1 | -1.86% | 
COc1ccccc1C(=O)NCc1ccccc1 | -0.863% | 
CC(C)Cn1cnc2c(N)nc3ccccc3c21 | 7.56% | 
CC(NC(=O)NC1CCCCC1)C(c1cccs1)N1CCN(C)CC1 (stereo not given) | 1.32% | 
COc1cc(C(=O)N/N=C(\Cc2ncc[nH]2)c2ccccc2)cc(OC)c1OC | 1.36% | 
CC1CS(=O)(=O)CCN1N=Cc1ccc([N+](=O)[O-])o1 (stereo not given) | -2.06% | 
O=C(NCc1ccc2c(c1)OCO2)c1ccccn1 | 0.737% | 
O=C(NCCCn1cccn1)C1CCC(=O)N(Cc2ccccc2F)C1 (stereo not given) | -0.576% | 
C[C@@]12C(=O)N(CC3CCCO3)CC(=O)N1[C@H]1c3cc(Cl)ccc3OC[C@@H]1[C@@H]2c1ccccc1 (stereo not given in full) | -2.18% | 
O=C(N/N=C/c1cccs1)c1ccco1 | -1.72% | 
CC(C)OC(=O)c1ccc(N2CCN(c3ccccc3F)CC2)nc1 | -1.86% | 
Cc1ccc(S(=O)(=O)N(C)c2ccc(OC(=O)c3ccc(=O)[nH]c3)cc2)cc1 | -0.512% | 
